# A selection: hits, their analogues and other compounds. The true share with any hit is near 3.1%.
# FadD28 binding: inhibitors of Mycobacterium tuberculosis FadD28 bisubstrate binding; FadD28 bisubstrate probe binding, fluorescence polarization; inhibition, % at 12.5 µM; actives 0.22% (n = 360,000); AID 588549; in the data active means inhibition above about 8.5%, passing the limit was not always enough; inconclusive means no clear call, values can overlap the other calls
# SARS 3CLpro inh: SARS-CoV 3CLpro protease inhibition; P0C6X7; recombinant SARS-CoV 3CLpro, quenched FRET peptide cleavage; inhibition, % at 6 µM; actives 0.14% (n = 290,000); AID 1706; in the data active means inhibition above about 12%
# GDH-TPI inh: counter-screen for M. tuberculosis FBA inhibitors: GDH-TPI coupled enzymes; GDH-TPI coupled enzyme counterscreen, NADH absorbance; inhibition, % at 4.8 µM; actives 1.2% (n = 360,000); AID 588335; in the data active means inhibition above about 30%
# BioA inh: inhibitors of Mycobacterium tuberculosis BioA enzyme; inhibition, % at 9.99 µM; actives 0.096% (n = 360,000); AID 602481; purified M. tuberculosis BioA enzyme, plate reader; in the data active means inhibition above about 40%; inconclusive means no clear call, values can overlap the other calls
# Mtb FBA inh: inhibits M. tuberculosis FBA enzyme | P9WQA3 | purified M. tuberculosis FBA, fluorescence read-out | inhibition, % at 1 µM | actives 2.3% (n = 360,000) | AID 588726; in the data active means inhibition above about 27%
# Target sequence (P9WQA3 whole entry, looked up): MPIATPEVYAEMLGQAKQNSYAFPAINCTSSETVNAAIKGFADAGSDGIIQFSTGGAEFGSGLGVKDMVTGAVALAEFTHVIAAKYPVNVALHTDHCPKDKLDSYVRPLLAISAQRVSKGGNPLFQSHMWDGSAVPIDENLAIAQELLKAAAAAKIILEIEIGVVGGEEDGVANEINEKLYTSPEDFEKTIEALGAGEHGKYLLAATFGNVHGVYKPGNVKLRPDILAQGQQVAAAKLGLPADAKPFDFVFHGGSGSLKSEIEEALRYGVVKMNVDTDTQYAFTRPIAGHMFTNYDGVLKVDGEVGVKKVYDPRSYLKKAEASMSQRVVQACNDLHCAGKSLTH
# Hits are given with their value; . = inactive; ? = inconclusive; / = no result given; + = active, no number.
SMILES,FadD28 binding,SARS 3CLpro inh,GDH-TPI inh,BioA inh,Mtb FBA inh
CC(NC(=O)/C(C#N)=C/c1ccco1)c1ccccc1 (stereo not given),.,.,52,.,.
COCc1c(C(=O)Nc2nnc(C3CC3)s2)oc2ccccc12,.,/,44.0,.,.
CC1CC(=O)NN=C1c1ccc(N(C)C)c([N+](=O)[O-])c1 (stereo not given),.,.,37.1,.,.
C=CCn1c(NC(=O)c2ccccc2Cl)c(C#N)c2nc3ccccc3nc21,.,.,.,/,.
O=C(/C=C/c1ccc(Cl)cc1)NC(=S)Nc1ccccc1C(=O)O,.,.,38.0,/,.
CC(=O)NNC(=O)c1sc(=S)n(C)c1C,.,.,33.3,/,.
CN(C)c1ccc(C(=O)Nc2cccc(S(=O)(=O)NC3=NCCCCC3)c2)cc1,.,/,30.8,.,.
CO[C@H]1CN(C)C(=O)c2ccc(NC(C)=O)cc2OC[C@H](C)NC[C@@H]1C,/,/,/,.,/
Cc1cc(C)nc(NC(=O)/C=C/c2ccc3c(c2)OCO3)c1,.,.,40,.,.
CCN(c1ccc(OC)cc1)S(=O)(=O)c1nnc(NC(=O)COc2ccc(F)cc2)s1,.,.,.,.,.
O=C(C[C@@H]1C[C@@H]2c3cc(NC(=O)C4CCC4)ccc3O[C@@H]2[C@H](CO)O1)NC1CCCC1,/,/,/,.,/
COC(=O)c1nn(-c2ccccc2)nc1-c1nn(-c2ccccc2)nc1C(=O)OC,.,.,.,.,.
CC1=N/C(=C\c2ccc(OC(C)C)cc2)C(=O)N1c1ccc(C(=O)O)cc1,.,.,33.5,/,.
O=C(C[C@@H]1CC[C@@H]2[C@H](COC[C@@H](O)CN2Cc2ccncc2)O1)NCc1ccccc1Cl,/,/,/,.,/
N#C/C(=C\c1ccc[nH]1)C(=O)NCC1CCCO1 (stereo not given),.,.,35,/,.
C/C=C/c1ccc2c(c1)O[C@@H](CN(C)C(=O)C1CC1)[C@H](C)CN([C@H](C)CO)S2(=O)=O,/,/,/,.,/
C[C@@H]1CCCCO[C@@H](CN(C)C(=O)Nc2cccc3ccccc23)[C@@H](C)CN([C@H](C)CO)C(=O)c2cc(NS(=O)(=O)c3cn(C)cn3)ccc2O1,/,/,/,.,/
Cc1ccccc1S(=O)(=O)N1C[C@@H](O)COC[C@H]2O[C@H](CC(=O)N3CCN(C)CC3)CC[C@@H]21,/,/,/,.,/
O=C(/C=C/c1ccc2c(c1)OCO2)Nc1nc(-c2ccccc2)cs1,.,.,46,.,.
O=C(Nc1nccs1)C1CCCN1/C=C/C(=O)C(F)(F)F (stereo not given),.,.,35,.,.
COc1cc(/C=C2\SC(=O)N(Cc3ccc(Cl)cc3)C2=O)cc([N+](=O)[O-])c1O,24.2,.,.,/,.
C[C@@H]1CN([C@@H](C)CO)C(=O)c2cc(NS(=O)(=O)c3cccs3)ccc2O[C@H]1CN(C)Cc1ccncc1,/,/,/,.,/
C/C=C/c1cnc2c(c1)C(=O)N([C@H](C)CO)C[C@H](C)[C@H](CN(C)C(=O)Nc1c(C)noc1C)O2,/,/,/,.,/
CC(C)CC#Cc1ccc([C@H]2[C@H]3CN(C(=O)NC4CCCC4)CCCCN3[C@H]2CO)cc1,/,/,/,.,/
O=C(N/N=C/c1cccc(F)c1)c1cc(-c2ccco2)nc2ccccc12,.,.,.,.,.
SMILES,FadD28 binding,SARS 3CLpro inh,GDH-TPI inh,BioA inh,Mtb FBA inh
N#C[C@@H]1[C@@H](c2ccc(C#CC3CCCCC3)cc2)[C@@H](CO)N1C(=O)Cc1ccccn1,/,/,/,.,/
Oc1ccccc1/C=N/Nc1nc2ccccc2o1,.,.,51,.,.
COc1cc2c(cc1OC)-c1cc3ccc4c(c3c[n+]1CC2)OCO4,.,.,35,.,.
CCOc1ccccc1NC=C1C(=O)OC(C)(C)OC1=O,.,.,41,.,.
CCc1cc(=O)oc2cc(C)cc(OC(C)C(=O)NC(Cc3c[nH]c4ccc(O)cc34)C(=O)O)c12 (stereo not given),.,.,.,.,.
C[C@@H]1CN([C@H](C)CO)C(=O)Cc2cc(NS(=O)(=O)c3ccccc3)ccc2O[C@H]1CN(C)S(=O)(=O)c1cn(C)cn1,/,/,/,.,/
COC(=O)Nc1nnc(-c2ccccc2Cl)s1,.,.,.,.,48
CCc1cc(C(=O)N/N=C/c2c(C)[nH]c3ccccc23)cs1,.,.,32,/,.
CC1=NN(C(N)=S)C(=O)C1N=Nc1c(C)n(C)n(-c2ccccc2)c1=O (stereo not given),.,/,30.6,.,.
Cc1cc2cc(CN(Cc3ccco3)S(=O)(=O)c3c(C)ccc4nsnc34)c(=O)[nH]c2cc1C,.,.,.,.,.
O=c1oc2cc(O)ccc2cc1-c1ccccc1,.,.,.,.,+
COc1ccc(/C=C(\C#N)C(=O)NCC(c2ccc(F)cc2)N2CCOCC2)cc1 (stereo not given),.,.,43,.,.
Cc1cc(=O)oc2cc3c(cc12)CCCN3,.,.,.,.,+
O=c1[nH]c(=S)c2ncn(-c3ccccc3)c2[nH]1,.,.,31.2,.,.
O=C(/C=C\c1ccco1)Nc1nc(-c2ccc3ccccc3c2)cs1,.,.,36,/,.
CC(=O)N(C)C[C@@H]1Oc2cc(C#Cc3ccncc3)ccc2S(=O)(=O)N([C@@H](C)CO)C[C@@H]1C,/,/,/,.,/
O=C(Cc1cccs1)N/N=C/C=C/c1ccccc1[N+](=O)[O-],.,.,.,.,.
O=C(c1coc(=O)c(Br)c1)N1CCCc2ccccc21,.,.,.,.,141
CCCC(=O)Nc1ccc2c(c1)C(=O)N(C)C[C@@H](OC)[C@H](C)CN(Cc1ccc(-c3ccccn3)cc1)[C@H](C)CO2,/,/,/,.,/
CC1CCN(c2oc(-c3cccc4ccccc34)nc2C#N)CC1,.,.,.,.,.
CN(Cc1c(F)cccc1Cl)C(=O)CNC(=O)c1cccs1,.,.,.,.,.
O=c1oc2ccccc2c2c1ncn2-c1ccccc1,.,.,.,/,.
CCOC(=O)C1(C)CCCN(C(=O)c2cc(F)cc(F)c2)C1 (stereo not given),.,/,.,.,.
C[C@H](CO)N1C[C@H](C)[C@@H](CN(C)Cc2ccc(Cl)c(Cl)c2)Oc2c(NC(=O)c3cnccn3)cccc2C1=O,/,/,/,.,/
COc1cc(/C=N\Nc2nc3ccccc3[nH]2)cc(OC)c1OC,.,.,36,/,.
COc1ccc2c(ccc[n+]2CC(=O)c2ccccc2)c1,.,.,.,.,.
COc1cc(NS(=O)(=O)c2ccc(N/C=C(\C#N)c3nc4cc(Cl)ccc4o3)cc2)nc(OC)n1,.,.,52.8,.,.
Cc1cc(=O)oc2c(C)c(OC(C)C(=O)NCCCN3CCCC3=O)ccc12 (stereo not given),.,.,.,.,.

# Source: PubChem
